From PubChem BioAssay (NCATS) come the findings set out here.

Results filed as inconclusive are left out. Unmarked numbers belong to inactive results. Activity calls are given as the source filed them. Calls come from the whole dose curve; as a rule, active = well fitted inhibition curve with a large enough effect; inconclusive = small, poorly fitted or top-dose-only effect; inactive = flat fitted curve, though single readings scatter. *1 amine or outer side, *2 acyl side, *3 side chain or, on linkers, in order; H or OH if unused. Where a SMILES comes first, the peptide text is derived from it. Bridges are numbered along the chain shown (N, C = ends). [ ]: non-standard residue; d: D form. The star is where a group is joined. pTerphenylCO(4''-OnC5H11) = CCCCCOc1ccc(-c2ccc(-c3ccc(C(=O)*)cc3)cc2)cc1; Orn(4R-OH,5R-OH) = O=C([C@H](C[C@@H](O)[C@@H](O)N[*:3])N[*:1])[*:2]; hTyr(3S-OH,4S-OH) = N[C@H](C(=O)O)[C@H](O)[C@@H](O)c1ccc(O)cc1; Pro(3S-OH,4S-Me) = C[C@H]1CN[C@H](C(=O)O)[C@H]1O; Hyp = O=C(O)[C@@H]1C[C@@H](O)CN1
% is set by controls: 0 for no effect and ±100 for the full control effect; potency is the fitted concentration of half-maximal effect.

The first test relates to KB-3-1. Nature of the test: Cytotoxic Profiling of Annotated Libraries Using Quantitative High-Throughput Screening (AID 1296008). Note: nearly all actives have a fitted effect of over 60% in size. The following applies: Five cell lines viability, CellTiter-Glo ATP luminescence, 48-72 h; max response: active compounds read low. The method in brief:
(§1)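 Cytotoxicity was measured as CellTiter-Glo ATP luminescence, read after 10 min at room temperature. Compound treatment of the cells lasted 48 or 72 hr at 37 degrees Celsius in a qHTS format.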
In general terms: Cellular ATP, detected with luciferase, serves as a proxy for viable cell number.
Take `O=c1[nH]cnc2c([C@@H]3N[C@H](CO)[C@@H](O)[C@H]3O)c[nH]c12`: the max response is 7.13%.
Still for that read-out and setting: then `Clc1ncoc1-c1c[nH]c2ccccc12`, with 7.62%.
The same measure, in the same setting: the same measure for `Nc1nc2c(s1)CCN(Cc1ccc(Cl)cc1)CC2`: 6.96%.

The subject of a further test is NIH3T3. Described as above. The following applies: Five cell lines viability, CellTiter-Glo ATP luminescence, 48-72 h; max response: active compounds read low. The method in brief: as §1
Take `C[C@@H]1O[C@@H](O[C@H]2CC[C@@]3(C)C(CC[C@]4(C)C3CC=C3[C@@H]5CC(C)(C)CC[C@]5(C(=O)O[C@@H]5O[C@H](CO)[C@@H](O)[C@H](O)[C@H]5O)CC[C@]34C)[C@]2(C)CO)[C@H](O)[C@H](O[C@@H]2O[C@H](CO)[C@@H](O)[C@H](O)[C@H]2O)[C@H]1O` (stereo partly drawn): the max response was -2.37%.
The same measure, in the same setting: the same measure for `Cc1ccc(C2(C(=O)N3CCC(n4nc(-c5ccccc5)oc4=O)CC3)CC2)cc1`: -1.74%.
As for `O=C(NCc1ccccc1-c1ccccc1C(=O)NCCc1ccccn1)OCc1ccccc1`, the max response was 0.337%.
The same measure, in the same setting: the same measure for `OC1(CN2CCC(COc3noc4cccc(O[C@@H]5CCOC5)c34)CC2)CCOCC1`: -22.8%; for `NS(=O)(=O)c1ccc(N2N=C(c3ccccc3)CC2c2ccccc2)cc1` (stereo not drawn): 2.93%.
Same read-out and setting: the same measure for `CCC[C@H](N[C@H]1CCc2cc(F)cc(F)c2C1)C(=O)Nc1cn(C(C)(C)CNCC(C)(C)C)cn1`: -10.9%.
Regarding `Cc1[nH]c2ccccc2c1CCNCc1ccc(/C=C/C(=O)NO)cc1`, the Potency was 366 nM (active).
For the molecule `CCCCc1ccc(NS(=O)(=O)c2ccc(F)cc2)cc1`, the call was inactive.
Consider `C=C1CCC2[C@](C)(CCC[C@@]2(C)C=O)[C@H]1CC/C(C)=C/CO` (stereo partly drawn), for which the max response was 1.76%.
Same read-out and setting: the same measure for `O=C(NCCCc1ccccc1)C1CCC(CNS(=O)(=O)c2cccc3nsnc23)CC1` (stereo not drawn): -18.1%.
As for `O=C(NCC1(N2CCN(c3ccccc3)CC2)CCOCC1)c1cccnc1Sc1ccccc1`, the outcome was inactive.
Consider `COCCNCc1ccc(-c2cc3nccc(Oc4ccc(NC(=O)C5(C(=O)Nc6ccc(F)cc6)CC5)cc4F)c3s2)nc1`, for which the Potency was 731 nM (active).
`C/C(=C\CCC(C)C1=CCC2(C)OC3=C(CC12)C(=O)C(O)CC3)CO` (stereo not drawn): the max response is -0.114%.
Take `O=C(Nc1ccccc1Cl)c1cnc2ccc(C3CCNCC3)cn12`: the Potency is 1460 nM (active).
For `CC(C)n1c(=O)c(C(=O)NC2CC3CCC(C2)N3C[C@@H](O)CN(C)S(C)(=O)=O)cc2ccccc21` (stereo partly drawn), the max response is -22.5%.
Consider `C=CCCN1CCC2(CC1)CN(C(=O)c1c(F)cccc1F)c1ccc(Cl)cc12`, for which the result was inactive.
For the molecule `CC(C)(CNC(=O)c1cccc(-c2noc(C(F)(F)F)n2)c1)c1coc(-c2ccccc2)n1`, the max response is 4.1%.
With `CCC(C)C(=O)OC12C(OC(C)=O)C(C)C3(O)C(C=C(CO)CC4(O)C(=O)C(C)=CC43)C1C2(C)C` (stereo not drawn), the molecule was classed as inactive.
Turning to `CC1=CC2/C=C(\C)CCC(O)C(=O)C(O)CC(=O)C23C(=O)NC(CC(C)C)C3C1C` (stereo not drawn), the max response is -27%.
Still for that read-out and setting: then `Cc1ccc(C(C)C)c(O[C@@H]2O[C@H](CO)[C@@H](O)[C@H](O)[C@H]2O)c1`, with 2.1%.
On the same count and under the same terms, then `CN(C)C(=O)Nc1cccc(-c2ccc(N(C)C)cc2)c1`, with 3%; and `O=[N+]([O-])c1cn2c(n1)OC[C@@H](OCc1ccc(-c3ccc(OC(F)(F)F)cc3)nc1)C2`, with -0.0728%.
Same read-out and setting: then `C/C(=C\CO[C@@H]1O[C@H](CO[C@H]2OC[C@](O)(CO)[C@H]2O)[C@@H](O)[C@H](O)[C@H]1O)C(C)(C)O`, with 3.25%.
On to `CN(C)S(=O)(=O)c1ccc(NC(=S)N2CCC(C(O)(c3ccccc3)c3ccccc3)CC2)cc1`, for which the molecule was classed as inactive.
With `C=CC(C)(O)CC[C@@H]1[C@@]2(C)CCCC(C)(C)C2CC[C@@]1(C)O` (stereo partly drawn), the max response is -17%.
Same read-out and setting: the same measure for `Cc1c(C(=O)NCc2cccnc2)nn(-c2ccc(Cl)cc2Cl)c1-c1ccc(Cl)cc1`: -4.76%.
As for `C=C1CCN([C@H](C)[C@](O)(Cn2cncn2)c2ccc(F)cc2F)CC1`, the call was inactive.
As for `CC(C)c1noc(C2CCN(c3ncnc(Nc4ccc(S(C)(=O)=O)cc4F)c3[N+](=O)[O-])CC2)n1`, the max response was -23.4%.
Same read-out and setting: the same measure for `CNC(=O)c1ccc2c(c1)CCO[C@H]2CCN1CCN(c2ccc(OC)cc2)CC1`: 2.66%.
`COc1cc(N(C)CCN(C)C)c(N)cc1Nc1nccc(-c2cn(C)c3ccccc23)n1`: the result was inactive.
On to `COc1cc(-c2nc(N[C@H](CO)Cc3ccccc3)ccc2C(=O)NCCOc2ccccc2)cc(OC)c1OC`, for which the max response is -3.25%.
The same measure, in the same setting: the same measure for `C=CC(C)(O)CC/C=C(/C)COC(=O)C(C)C1CCC(C)(C=C)O1` (stereo not drawn): 0.167%.
As to `CC(=O)OC1C(OC(=O)c2ccccc2)C2C(C)(C)CCC(OC(C)=O)C2(C)C23CCC(C)(C2)C(=O)CC13` (stereo not drawn), the molecule was called inactive.
With `C/C=C(\C)C(=O)OC1C(C)C2(O)C(C=C(CO)CC3(O)C(=O)C(C)=CC32)C2C(C)(C)C12OC(C)=O` (stereo not drawn), the max response was -6.06%.
On to `CCCCCOc1ccc(-c2ccc(-c3ccc(C(=O)N[C@H]4C[C@@H](O)[C@@H](O)NC(=O)[C@@H]5[C@@H](O)[C@@H](C)CN5C(=O)[C@H]([C@@H](C)O)NC(=O)[C@H]([C@H](O)[C@@H](O)c5ccc(O)cc5)NC(=O)[C@@H]5C[C@@H](O)CN5C(=O)[C@H]([C@@H](C)O)NC4=O)cc3)cc2)cc1` ({pTerphenylCO(4''-OnC5H11)}-[Orn(4R-OH,5R-OH)]T[Hyp][hTyr(3S-OH,4S-OH)]T[Pro(3S-OH,4S-Me)]; lactam 1-C), for which the max response is -1.62%.
On the same count and under the same terms, then `C[C@@H](O[C@H]1OCCN(Cc2nn(P(=O)(O)O)c(=O)[nH]2)[C@H]1c1ccc(F)cc1)c1cc(C(F)(F)F)cc(C(F)(F)F)c1`, with -9.38%.
Take `CCC[C@@]1(CCc2ccccc2)CC(O)=C([C@H](CC)c2cccc(NS(=O)(=O)c3ccc(C(F)(F)F)cn3)c2)C(=O)O1`: the call was inactive.
On the same count and under the same terms, then `O=c1[nH]cnc2c([C@@H]3N[C@H](CO)[C@@H](O)[C@H]3O)c[nH]c12`, with “inactive”.
Consider `Clc1ncoc1-c1c[nH]c2ccccc12`, for which the max response is -6.46%.
Same read-out and setting: the same measure for `Nc1nc2c(s1)CCN(Cc1ccc(Cl)cc1)CC2`: 0.621%.
